Most compounds without a hit are left out; they make up all but 3.4% or so of the library.
TEAD-YAP inh: TEAD-YAP interaction inhibition, primary screen, TEAD-YAP interaction inhibitor project, luminescence, HEK-TIYL cells; TEAD-Gal4/YAP UAS-luciferase luminescence; inhibition, % at 9.12 µM; 640,000 tested, 1.4% active; AID 1259422, 2018; in the data active = inhibition above about 32%;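 also: 0% = median of test compound wells and 100% = reference inhibitor wells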
FBW7 act: FBW7 E3 ligase activators, primary screen, biochemical, AlphaScreen, human. AlphaScreen FBW7–phospho-cyclin E peptide binding, activator screen. 650,000 tested, 0.13% active. normalized activity (activation), % at 26.1 µM; in the data active = normalized activity above about 1.9%;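 also: purified mutant Fbw7 with reduced substrate affinity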
Target sequence (Q969H0 whole entry, looked up): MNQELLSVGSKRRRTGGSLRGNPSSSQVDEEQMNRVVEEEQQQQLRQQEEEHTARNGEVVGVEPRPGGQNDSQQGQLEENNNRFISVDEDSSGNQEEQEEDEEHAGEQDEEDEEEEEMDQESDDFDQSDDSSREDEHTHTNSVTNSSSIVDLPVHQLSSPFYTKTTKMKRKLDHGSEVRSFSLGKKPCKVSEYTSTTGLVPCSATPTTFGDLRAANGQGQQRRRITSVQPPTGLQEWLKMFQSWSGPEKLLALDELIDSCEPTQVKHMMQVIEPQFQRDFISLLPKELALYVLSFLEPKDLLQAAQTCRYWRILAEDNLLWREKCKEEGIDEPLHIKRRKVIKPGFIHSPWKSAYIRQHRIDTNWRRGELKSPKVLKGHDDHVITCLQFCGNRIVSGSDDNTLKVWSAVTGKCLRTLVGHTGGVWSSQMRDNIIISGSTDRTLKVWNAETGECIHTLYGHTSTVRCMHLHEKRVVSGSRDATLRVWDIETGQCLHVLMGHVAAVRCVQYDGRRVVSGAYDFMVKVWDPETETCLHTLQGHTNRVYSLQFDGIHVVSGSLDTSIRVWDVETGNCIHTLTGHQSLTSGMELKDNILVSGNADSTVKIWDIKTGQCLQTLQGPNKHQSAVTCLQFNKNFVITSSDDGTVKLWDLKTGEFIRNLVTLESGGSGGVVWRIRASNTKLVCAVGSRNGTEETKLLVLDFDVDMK
MITF primary: MITF inhibitors, primary screen, biochemical, AlphaScreen, human; Microphthalmia-associated transcription factor (Homo sapiens), O75030; AlphaScreen MITF homodimerization, bead proximity signal; inhibition, % at 2.6 µM; 650,000 tested, 0.91% active; AID 1259374, 2018; in the data active = inhibition above about 50%;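 also: 0% = vehicle wells with protein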
GPR151 activ: activators of human GPR151, primary screen, cell-based, PathHunter beta-arrestin, luminescence; activation, % at 11.2 µM; PathHunter beta-arrestin GPR151 cells; 650,000 tested, 1% active; G-protein coupled receptor 151 (Homo sapiens), Q8TDV0; in the data active = activation above about 4.9%;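 also: 0% = median of compound wells and 100% = cells with positive control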
MITF confirm: MITF inhibitors, retest of hits, confirmation, biochemical, AlphaScreen, triplicate | shares compounds with MITF primary | AlphaScreen MITF homodimerization, biotin/His-MITF beads | inhibition, % at 2.6 µM | 4,700 tested, 16% active | AID 1259372, 2018;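 active = inhibition above a cutoff derived from the DMSO control wells, cut at about 28% in these data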;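 also: 0% = MITF dimer wells with DMSO only; inhibitors lower the bead chemiluminescence by keeping MITF from dimerizing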
AlphaScreen DR: AlphaScreen optical interference compounds, dose response, counter-screen, biochemical, HTS. shares compounds with MITF primary. AlphaScreen optical interference counterscreen, cell-free. IC50, µM. 480 tested, 6% active; call rule not given here
AlphaScreen intf2: AlphaScreen optical interference compounds, counter-screen for MITF inhibitor project, biochemical, triplicate; AID 1259376, 2018; 4,700 tested, 7.6% active; shares compounds with MITF primary; LysRS AlphaScreen counterscreen, signal interference; inhibition, % at 2.6 µM;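 active = inhibition above a cutoff derived from the DMSO control wells, cut at about 30% in these data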
* marks the source's active call; other numbers are inactive results; · = no result shown.

SMILES	TEAD-YAP inh	FBW7 act	MITF primary	GPR151 activ	MITF confirm	AlphaScreen intf2	others
COc1cc(CN2CCN(Cc3ccc(Br)cc3)CC2)cc2c1OCO2	-4	0	69*	0	3	18
CC(Cc1cccs1)NC(=O)c1ccccc1Br (centres undefined)	8	0	14	-3	·	·
c1csc(Cn2nnnc2CN2CCN(C3CCCC3)CC2)c1	6	0	12	0	·	·
CCS(=O)(=O)N1CCN(S(=O)(=O)c2ccc(Cl)cc2)CC1	6	0	5	-1	·	·
Cc1cccc(CC(=O)Nc2c3c(nn2-c2ccc(F)cc2)CS(=O)C3)c1 (centres undefined)	11	0	88*	-1	-7	-6
COc1ccc(CC(=O)N2CCc3nnc(CCNC(=O)C(C)C)n3CC2)cc1OC	-13	0	17	0	·	·
COc1ccc2oc(=O)c(-c3cn4cccnc4n3)cc2c1	-26	0	72*	0	4	12
COc1cccc2sc(=NC(=O)c3cccc4ccccc34)n(C)c12	2	1	7	-1	·	·
COc1cc(C(=O)N2CCN(Cc3cccnc3)CC2)cc(OC)c1OC	-3	1	54*	0	2	0
Cc1cc(C)n(C(=O)/C=C/c2ccco2)n1	4	0	78*	-1	67*	-8	AlphaScreen DR=>6.5
CN1CCC(N(C)CC(O)COCc2ccccc2Cl)CC1 (centres undefined)	-1	0	87*	3	8	15
COc1ccc(Br)cc1CN1CCCC(C(=O)N2CCCC2)C1 (centres undefined)	0	0	79*	1	-3	15
CCOC(=O)c1c(-c2ccc(F)cc2)csc1NC(=O)CN1CCN(CC)CC1	9	0	63*	-1	5	14
COc1ccc(S(=O)(=O)N(CC(=O)Nc2ccc(OC)c(OC)c2)c2ccc(C)cc2)cc1	-1	0	6	0	·	·
Cc1nn(C(=O)C2CCCN2S(=O)(=O)c2ccc(Cl)cc2)c(C)c1Sc1ccc([N+](=O)[O-])cc1 (centres undefined)	0	0	67*	-1	12	17
CC(C)OCCCN1C(=O)C2C(C(=O)Nc3cccc(Cl)c3)C3C=CC2(O3)C1C(=O)NC1CCCCC1 (centres undefined)	-8	0	-20	-1	·	·
CC(NC(=O)CN(C)C1CCN(C)CC1)c1ccccc1 (centres undefined)	0	0	59*	2	-6	-6
COc1ccc2nc(NC(=O)c3sc4nc(C)[nH]c(=O)c4c3C)sc2c1	5	0	13	0	·	·
CCc1nn(-c2ccccc2)c2nc(-c3ccccc3Cl)c3cc(OC)c(OC)cc3c12	5	1	9	-1	·	·
COc1cccc(CN2CCN(Cc3cccc4ccccc34)CC2)c1	2	0	77*	2	-15	0
CCOC(=O)c1cccc(NC(=O)c2ccccn2)c1	-36	0	0	-4	·	·
COc1ccc(C(=O)N2CCN(C3CCCC(C)C3)CC2)cc1 (centres undefined)	7	0	52*	1	4	11
O=c1c2c(-c3ccccc3)csc2nc2c3ccccc3c(NCCO)nn12	2	0	9	1	·	·
COc1cccc(CN2CCN(C3CCC(C)CC3)CC2)c1OC (centres undefined)	-12	0	70*	-1	17	-3
Cc1cc(N2CCCCC2)nc2ccc(NC(=O)c3cccnc3)cc12	-6	1	53*	0	-7	0
SMILES	TEAD-YAP inh	FBW7 act	MITF primary	GPR151 activ	MITF confirm	AlphaScreen intf2	others
Cc1cc(C)cc(N(CC(=O)NC2CCCC2)C(=O)CCC(=O)Nc2nc(C)cs2)c1	7	0	5	1	·	·
CCN1CCN(c2cc(C)c3ccc(OC)cc3n2)CC1	-2	0	64*	1	1	7
CC(C)NC(=O)CCCCCn1nnc2ccccc2c1=O	2	0	-6	1	·	·
CNC(=O)c1ccc(-c2cc(C(C)C)ccc2OC)nc1NCCOC	-16	1	0	0	·	·
Cc1cc(Br)ccc1NCc1ccccn1	-12	0	67*	0	-4	8
CC(=O)Oc1ccc2c(=O)c(-c3ccc4c(c3)OCCO4)c(C)oc2c1	-19	1	13	1	·	·
CCN(CC)C(=O)c1ccc(SCc2cccnc2)c([N+](=O)[O-])c1	-3	0	9	2	·	·
CCc1ccc(/C=N/NC(=O)c2ccccn2)cc1	30	0	4	-5	·	·
O=C(CN1CCN(c2ccc(F)cc2)CC1)c1ccc2cc[nH]c2c1	4	0	16	0	·	·
COc1ccccc1NC(=O)N1CCCC1C(=O)NCc1ccccc1Cl (centres undefined)	-2	0	73*	-1	-3	9
COC(=O)c1c(NC(=O)c2ccc([N+](=O)[O-])o2)sc(Cc2ccc3c(c2)OCO3)c1C	2	0	55*	2	47*	15	AlphaScreen DR=>6.4
Cc1c(Cc2ccccc2)c(N2CCC(C)CC2)n2c(nc3ccccc32)c1C#N	5	0	13	0	·	·
COc1cc(OC)c(CN2CCCC(O)C2)cc1Br (centres undefined)	5	2	54*	-1	33*	-4	AlphaScreen DR=>6.5
COC(=O)C1=CN(c2ccc(C)c(Cl)c2)C=C(C(=O)OC)C1c1cccs1	8	0	57*	0	-11	-11
CCc1ccc(CN2CCc3nnc(CNC(C)=O)n3CC2)cc1	-4	0	-1	0	·	·
CC(C)OCCCNC(=O)C1CC(Cc2ccc(F)cc2)=NO1 (centres undefined)	-12	0	53*	1	23	12
OCCN(Cc1ccccc1)Cc1cccc(C(F)(F)F)c1	-8	0	52*	-1	-13	-4
COc1ccccc1N1C(=O)c2cccc3c(N(C)CCO)ccc(c23)C1=O	2	0	74*	-1	-1	1
Cc1cccc(OCC(=O)NCCc2ccc(N3CCCC3)cc2)c1	2	-1	53*	0	-2	-1
COc1ccc(C(=O)NC2=C(C#N)CCC2)cc1OC	-2	0	21	1	·	·
CCCC(=O)N1CCN(c2cccc3c2C(=O)N(Cc2cnn(C)c2C)C3=O)CC1	10	0	97*	-2	-2	-6
COc1ccc(CNC(=O)CN(C)Cc2ccc(C(C)(C)C)cc2)cc1	0	0	74*	0	-21	2
CC(C)(C)C(=O)COC(=O)CN1C(=O)c2cccc([N+](=O)[O-])c2C1=O	0	0	10	0	·	·
O=C(NCc1ccc(F)cc1)C(=O)Nc1ccccc1F	-9	0	13	0	·	·

Screens deposited in PubChem by The Scripps Research Institute Molecular Screening Center.
